Records with an inconclusive call do not appear. Activity calls are given as the source filed them. The calls were made as follows: active = hit-call score of the fitted dose curve at least 0.9, where 1 is the maximum; inconclusive = response in the unintended direction; inactive = score below 0.9.

Read-out in this assay: xenobiotic metabolism (CYP1A1), CYP1A1 (gene 1543)
Nature of the assay: CLD_CYP1A1_48hr: CellzDirect (CLD) Gene Expression Assay for xenobiotic metabolism (CYP1A1) at 48 hours (AID 2283705). The protocol:
CLD_48hr is a cell-based, multiplexed-readout assay that uses hepatocyte, a human liver primary cell, with measurements taken at 48 hours after chemical dosing in a 96-well plate.CLD_CYP1A1_48hr is one of 16 assay component(s) measured or calculated from the CLD_48hr assay. It is designed to make measurements of mRNA induction, a form of inducible reporter, as detected with chemiluminescence signals by Quantitative Nuclease Protection Assay (qNPA) technology.Data from the assay component CLD_CYP1A1_48hr was analyzed at the endpoint, CLD_CYP1A1_48hr, in the positive analysis fitting direction relative to DMSO as the negative control and baseline of activity. Using a type of inducible reporter, gain-of-signal activity can be used to understand changes in the reporter gene as they relate to the gene CYP1A1. Furthermore, this assay endpoint can be referred to as a primary readout. To generalize the intended target to other relatable targets, this assay endpoint is annotated to the cyp intended target family, where subfamily is xenobiotic metabolism.
Human hepatocyte cultures were treated daily for two consecutive days with fresh dosing solutions containing appropriate concentrations of the 320 ToxCast chemicals (chemical identities were blinded to CellzDirect and other ToxCast collaborators), vehicle control (0.2% DMSO), and positive control inducers as summarized in Table 1. Due to the large number of treatment groups and chemicals examined, the ToxCast chemicals were divided into two groups (spanning two independent cultures of hepatocytes from separate donor preparations (Hu778: ToxCast plates 1 and 2; Hu776: ToxCast plates 3 and 4). Each preparation of human hepatocyte cultures was treated with respective vehicle control, medium only control, set of six positive controls/reference chemicals for the five hepatic receptor pathways, and a subset of eight of the ToxCast chemicals (indoxacarb, pyrithiobac-sodium, norflurazon, cyhalofop-butyl, methomyl, thiram, acetochlor, and propiconazole). These replicate data, coupled with internal replicates designed within the blinded ToxCast chemical library, provided additional data to evaluate interindividual differences between hepatocyte preparations and their potential impact on chemical profiles.Cell morphology and integrity were evaluated using phase-contrast microscopy as an indicator of hepatocyte cell health (Tyson & Green, 1987). Cultures for each treatment group (i.e., media, vehicle [0.2% DMSO], positive control inducers [multiple concentrations], and the ToxCast chemicals [multiple concentrations]) were observed and cell morphology was assessed relative to vehicle control cultures at each harvest time point (0, 6, 24, or 48 h). […] Images were evaluated at the conclusion of the study to assess changes in cell integrity and account for the effects of chemical exposure on uncharacteristic changes in concentration-dependent gene expression profiles. The results from these determinations of apparent cytotoxicity were annotated (yes/no) alongside the corresponding qNPA data for reference.At the conclusion of each treatment period, hepatocyte cultures (96-well) were washed with 1 volume of HBSS, lysed by addition of 25 ul ArrayPlate lysis buffer (HTG, Tucson, AZ), and 70 ul/well of Denaturation Oil, denatured by incubation at 95C for 10 min, and frozen at approximately -70C until analysis by nuclease protection assay (qNPA) (Roberts et al., 2007). For qNPA analysis, cell lysates were thawed at 50C for approximately 30 min, qNPA probes were added, and samples were incubated at 95C for 10 min to begin the detection process by denaturing the target RNA, dissociating the duplexes and secondary structure hybridization. At the conclusion of the hybridization period, S1 nuclease reagent was added to each sample to digest all nonprotected nucleotides at 50C for 60-90 min. […]
For the molecule `CCCC(=NOCC)C1=C(O)CC(CC(C)SCC)CC1=O` (stereo not given), the molecule was classed as inactive. As to `Cn1c(-c2ccccc2)cc(-c2ccccc2)[n+]1C`, the result was inactive.

Regarding `COC(=O)c1c(C(F)F)nc(C(F)(F)F)c(C2=NCCS2)c1CC(C)C`, the AC50 is 8.66 µM (active). The same measure, in the same setting: the value for `CSC(=O)c1c(C(F)F)nc(C(F)(F)F)c(C(=O)SC)c1CC(C)C` was 20 µM (active). For `CCNC(=O)NC(=O)C(C#N)=NOC`, the call was inactive.

For `O=c1n(Cl)c(=O)n(Cl)c(=O)n1Cl`, the call was inactive. On to `CCOc1cc(C(C)(C)C)ccc1C1COC(c2c(F)cccc2F)=N1` (stereo not given), for which the AC50 is 30.3 µM (active).

For `COC(=O)NC(=S)Nc1ccccc1NC(=S)NC(=O)OC`, the AC50 is 3.32 µM (active). Consider `CCCCOCN(C(=O)CCl)c1c(CC)cccc1CC`, for which the AC50 is 11.5 µM (active). In the case of `Nc1c(Cl)c(F)nc(OCC(=O)O)c1Cl`, the call was inactive.

As to `Nc1cnn(-c2ccccc2)c(=O)c1Cl`, the call was inactive. As to `Cc1cc(C)nc(Nc2ccccc2)n1`, the AC50 was 3.97 µM (active).

On to `CC1(C)C(C=C(Cl)Cl)C1C(=O)OC(C#N)c1cccc(Oc2ccccc2)c1` (stereo not given), for which the outcome was inactive. Regarding `CCN(CC)c1nc(C)cc(OP(=S)(OC)OC)n1`, the AC50 is 9.28 µM (active).

`CCC(C)n1c(=O)[nH]c(C)c(Br)c1=O` (stereo not given): the AC50 was 8.72 µM (active). Take `COC(=O)N(C(=O)N1CO[C@@]2(C(=O)OC)Cc3cc(Cl)ccc3C2=N1)c1ccc(OC(F)(F)F)cc1`: the AC50 is 2.72 µM (active).

Consider `CC(C)N1C(=O)N(c2ccccc2)CSC1=NC(C)(C)C`, for which the AC50 was 33.6 µM (active). Consider `O=C(O)c1c(Cl)ccc2cc(Cl)cnc12`, for which the molecule was called inactive. Consider `CO/N=C(/C1=NOCCO1)c1ccccc1Oc1ncnc(Oc2ccccc2Cl)c1F`, for which the AC50 is 32.4 µM (active). In the case of `COCc1cnc(C2=NC(C)(C(C)C)C(=O)N2)c(C(=O)O)c1` (stereo not given), the outcome was inactive.

On to `CC(C)Oc1cccc(NC(=O)c2ccccc2C(F)(F)F)c1`, for which the AC50 was 36.6 µM (active). `CNC(=O)N(C)c1nnc(C(C)(C)C)s1`: the call was inactive. For `CCOP(=S)(OCC)Oc1nc(Cl)n(C(C)C)n1`, the AC50 was 5.35 µM (active). As to `COP(=S)(OC)SCn1nnc2ccccc2c1=O`, the AC50 was 1.36 µM (active). As to `Clc1nc(Cl)nc(Nc2ccccc2Cl)n1`, the call was inactive. Take `Cc1nc(N(C)C)nc(OC(=O)N(C)C)c1C`: the molecule was called inactive.

On to `COc1cc(Cl)c(OC)cc1Cl`, for which the AC50 is 3.97 µM (active). For the molecule `CCCCC(O)(Cn1cncn1)c1ccc(Cl)cc1Cl` (stereo not given), the AC50 is 20 µM (active). The same measure, in the same setting: the value for `O=C(Nc1ccccc1-c1ccc(Cl)cc1)c1cccnc1Cl` was 20 µM (active); that for `CCCCC(C#N)(Cn1cncn1)c1ccc(Cl)cc1` (stereo not given) was 35.1 µM (active). On to `CCOc1nc(C(Cl)(Cl)Cl)ns1`, for which the AC50 is 3.97 µM (active). As for `O=C1C2CC=CCC2C(=O)N1SC(Cl)(Cl)Cl` (stereo not given), the molecule was classed as inactive. Consider `CCOC(=O)C(C)OC(=O)c1cc(Oc2ccc(C(F)(F)F)cc2Cl)ccc1[N+](=O)[O-]` (stereo not given), for which the AC50 is 20 µM (active). For `Clc1cccc(C(Cl)(Cl)Cl)n1`, the AC50 was 3.97 µM (active).

Regarding `CC(C)N1C(=O)c2ccccc2NS1(=O)=O`, the molecule was classed as inactive. As for `COc1ccc(-c2ccccc2)cc1NNC(=O)OC(C)C`, the molecule was classed as inactive.

`CNC(=O)Oc1cccc2ccccc12`: the AC50 was 3.57 µM (active). For the molecule `COCC(=O)N(c1c(C)cccc1C)C(C)C(=O)OC` (stereo not given), the call was inactive.

For the molecule `CCNP(=S)(OC)O/C(C)=C/C(=O)OC(C)C` (stereo not given), the AC50 was 3.99 µM (active).

As for `Cc1cnc(C2=NC(C)(C(C)C)C(=O)N2)c(C(=O)O)c1` (stereo not given), the result was inactive.

One may read the AC50 as the concentration at which the activity in the assay is half-maximal.

Source of the values: PubChem BioAssay (EPA / NIEHS).
